# The source made the active and inactive calls.
# Key:
# [1] = system: Wnt5a (protein binding on small-molecule microarray); test: small molecules binding Wnt5a protein – biophysical, small-molecule microarray, 635/667 nm fluorescence, primary screen (AID 1142); settings: 635 nm fluorescence, higher = more signal;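 note: fluorescence read at 667 nm with signal to noise per printed feature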
# [2] = ATP-based viability of Huh7 replicon cells – cell-based, CellTiter-Glo luminescence, basal, 48 h, cytotoxicity control for HCV replication inhibitor project, primary screen (AID 1143); settings: higher = more signal, called active from +8 up or from −8 down;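 note: Huh7 hepatoma cells carrying a hepatitis C replication reporter with no stimulus; test concentration not given here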
# [3] = basal CRE-LacZ reporter activity in PC12 – cell-based, unstimulated, primary screen (AID 1145); settings: no forskolin, luminescence, 4.5 h, higher = more signal, called active from +8 up or from −8 down
# [4] = forskolin-driven CRE-LacZ activity in PC12 – cell-based, CRE-LacZ reporter, forskolin-stimulated, primary screen (AID 1146); settings: luminescence, 4.5 h, higher = more signal, called active from +8 up or from −8 down;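 note: PC12 cells with 6xCRE LacZ reporter stimulated by forskolin 10 µM; beta-galactosidase reporter signal reflecting CREB driven transcription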
# [5] = target: Streptavidin (Streptomyces avidinii) (UniProt P22629); test: compounds binding control protein streptavidin – biophysical, small-molecule microarray, 635/667 nm fluorescence, artefact control for SMM compound annotation, primary screen (AID 1147); settings: higher = more signal;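 note: signal reflects streptavidin binding to arrayed compounds as a control protein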
# Streptavidin (Streptomyces avidinii), sequence (P22629 whole entry, looked up): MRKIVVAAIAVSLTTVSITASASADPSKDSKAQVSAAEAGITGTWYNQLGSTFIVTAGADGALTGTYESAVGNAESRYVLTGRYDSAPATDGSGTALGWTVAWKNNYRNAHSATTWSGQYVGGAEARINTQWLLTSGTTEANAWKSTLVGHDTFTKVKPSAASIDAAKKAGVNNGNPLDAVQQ
# [6] = probe aInhba binding on compound microarray – biochemical, small-molecule microarray, 635/667 nm fluorescence, primary screen (AID 1148); settings: higher = more signal;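 note: score merges 667nm spot fluorescence with signal-to-noise for antibody binding to printed compounds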
# Torsin-1A (Homo sapiens) [7] = target: Torsin-1A (Homo sapiens) (UniProt O14656); test: TOR1A wild-type binding on microarray – cell lysate, small-molecule microarray, lysate, 635/667 nm, primary screen (AID 1149); settings: COS7 hTOR1A-WT lysate, 635 nm fluorescence, higher = more signal
# Torsin-1A (Homo sapiens), sequence (O14656 whole entry, looked up): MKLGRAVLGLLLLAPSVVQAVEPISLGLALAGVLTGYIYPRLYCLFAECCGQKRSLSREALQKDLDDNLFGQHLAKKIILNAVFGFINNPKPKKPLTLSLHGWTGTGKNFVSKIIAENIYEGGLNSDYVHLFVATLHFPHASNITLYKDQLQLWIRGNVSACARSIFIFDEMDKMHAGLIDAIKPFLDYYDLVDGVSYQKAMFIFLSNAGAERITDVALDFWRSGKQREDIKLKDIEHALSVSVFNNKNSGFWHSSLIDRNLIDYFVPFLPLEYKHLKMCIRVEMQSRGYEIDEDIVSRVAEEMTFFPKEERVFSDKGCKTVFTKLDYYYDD
# Torsin-1A (Homo sapiens) [8] = target: Torsin-1A (Homo sapiens) (UniProt O14656); test: torsin A mutant lysate binding on microarrays – cell lysate, small-molecule microarray, COS7 lysate, 635/667 nm fluorescence, primary screen (AID 1150); settings: COS7 hTOR1A mutant lysate, 635 nm fluorescence, higher = more signal;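 note: score pools 667 nm emission and signal to noise measuring lysate protein binding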
# [9] = system: Sonic hedgehog protein (Shh); test: Sonic hedgehog microarray binding compounds – biochemical, small-molecule microarray, 635/667 nm fluorescence, primary screen (AID 1151); settings: 635 nm fluorescence, higher = more signal;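 note: Shh protein binding to compounds spotted on small-molecule microarray slides; score combines spot fluorescence intensity with signal-to-noise across triplicate slides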
# [10] = optical density shifts of acrAB sulA E. coli – strain DRC41, OD650, 48 h, E. coli filamentation inducer project, primary screen (AID 1152); settings: higher = more signal, called active from +8 up or from −8 down;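 note: E. coli MC1000 strain DRC41 lacking acrAB efflux pump and sulA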
# [11] = probe aLefty1 binding on compound microarray – biochemical, small-molecule microarray, 635/667 nm fluorescence, primary screen (AID 1153); settings: higher = more signal;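 note: score merges spot fluorescence with signal-to-noise ratio from the scanned slide images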
# [12] = plasmodial surface anion channel blockers, osmotic lysis – cell-based, P. falciparum Indochina, OD700, 1 h, primary screen (AID 1154); settings: P. falciparum Indochina infected RBC osmotic lysis, higher = more signal, called active from +8 up or from −8 down
# [13] = plasmodial surface anion channel blockers, osmotic lysis – cell-based, P. falciparum Indochina, OD700, 2 h, primary screen (AID 1155);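 note: lysis reports solute entry through the parasite surface anion channel PSAC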; settings: P. falciparum Indochina infected erythrocytes, higher = more signal, called active from +8 up or from −8 down
# [14] = changes in parasitized red cell lysis, either direction – P. falciparum Indochina, OD700, 3 h, PSAC antagonist project, primary screen (AID 1156); settings: P. falciparum-infected erythrocytes, osmotic lysis, higher = more signal, called active from +8 up or from −8 down
# [15] = plasmodial surface anion channel blockers, osmotic lysis – cell-based, P. falciparum Indochina, OD700, 18 h, primary screen (AID 1157); settings: P. falciparum Indochina infected erythrocytes, osmotic lysis OD700, 18 h; higher = more signal, called active from +8 up or from −8 down
# [16] = S6 kinase pathway phospho-S6 level changes – cell-based, A549, cytoblot, luminescence, serum-stimulated, primary screen (AID 1158); settings: 5 h, higher = more signal;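 note: serum-stimulated A549 lung adenocarcinoma cells; signal is phosphorylated S6 detected by cytoblot immunostaining with HRP secondary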
# [17] = target: NADPH oxidase 2 (Homo sapiens) (UniProt P04839); test: compounds shifting NOX2 Amplex Red fluorescence – cell-based, HEK293-NOX2, PMA-stimulated, NOX inhibitor project, primary screen (AID 1159); settings: 45 min, higher = more signal, called active from +8 up or from −8 down; note: test concentration not given here
# NADPH oxidase 2 (Homo sapiens), sequence (P04839 whole entry, looked up): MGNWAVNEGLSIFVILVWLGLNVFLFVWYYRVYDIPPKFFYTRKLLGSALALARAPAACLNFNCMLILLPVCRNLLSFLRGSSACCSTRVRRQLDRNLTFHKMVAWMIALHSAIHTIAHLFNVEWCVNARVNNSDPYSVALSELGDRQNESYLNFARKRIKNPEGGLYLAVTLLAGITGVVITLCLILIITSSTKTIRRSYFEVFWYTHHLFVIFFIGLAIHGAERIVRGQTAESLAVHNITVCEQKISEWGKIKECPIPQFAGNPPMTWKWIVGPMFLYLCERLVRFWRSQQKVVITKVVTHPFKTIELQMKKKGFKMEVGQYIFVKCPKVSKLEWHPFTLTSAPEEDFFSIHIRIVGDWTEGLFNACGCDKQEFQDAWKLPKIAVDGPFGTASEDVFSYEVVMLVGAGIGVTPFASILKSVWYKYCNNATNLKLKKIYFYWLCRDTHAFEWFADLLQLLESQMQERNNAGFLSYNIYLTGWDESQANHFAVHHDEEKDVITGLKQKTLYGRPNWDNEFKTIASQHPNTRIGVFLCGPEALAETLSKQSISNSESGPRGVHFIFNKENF
# [18] = target: NADPH oxidase 4 (Homo sapiens) (UniProt Q9NPH5); test: compounds shifting NOX4 Amplex Red fluorescence – cell-based, HEK293-NOX4, tetracycline-induced, NOX inhibitor project, primary screen (AID 1160); settings: HEK293-NOX4, Amplex Red H2O2 fluorescence, 45 min; higher = more signal, called active from +8 up or from −8 down
# NADPH oxidase 4 (Homo sapiens), sequence (Q9NPH5 whole entry, looked up): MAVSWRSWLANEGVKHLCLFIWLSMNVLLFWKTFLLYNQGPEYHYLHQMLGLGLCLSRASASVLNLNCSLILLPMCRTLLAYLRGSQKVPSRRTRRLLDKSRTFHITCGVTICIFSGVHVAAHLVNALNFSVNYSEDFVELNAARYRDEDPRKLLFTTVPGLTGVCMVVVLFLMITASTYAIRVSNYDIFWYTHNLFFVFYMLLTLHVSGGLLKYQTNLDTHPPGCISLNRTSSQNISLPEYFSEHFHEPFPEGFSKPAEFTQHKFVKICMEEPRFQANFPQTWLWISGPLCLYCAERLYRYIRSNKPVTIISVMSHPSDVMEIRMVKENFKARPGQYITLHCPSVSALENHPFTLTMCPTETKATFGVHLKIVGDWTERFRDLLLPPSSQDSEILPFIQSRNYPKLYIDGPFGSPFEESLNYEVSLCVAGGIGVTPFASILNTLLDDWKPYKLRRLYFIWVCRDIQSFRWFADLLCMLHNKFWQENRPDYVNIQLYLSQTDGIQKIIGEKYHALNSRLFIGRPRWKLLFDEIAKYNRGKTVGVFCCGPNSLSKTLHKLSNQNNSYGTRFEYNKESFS
# [19] = target: NADPH oxidase 5 (Homo sapiens) (UniProt Q96PH1); test: compounds shifting NOX5 Amplex Red fluorescence – cell-based, HEK293-NOX5, NOX inhibitor project, primary screen (AID 1161); settings: HEK293-NOX5, ionomycin, 45 min, higher = more signal
# NADPH oxidase 5 (Homo sapiens), sequence (Q96PH1 whole entry, looked up): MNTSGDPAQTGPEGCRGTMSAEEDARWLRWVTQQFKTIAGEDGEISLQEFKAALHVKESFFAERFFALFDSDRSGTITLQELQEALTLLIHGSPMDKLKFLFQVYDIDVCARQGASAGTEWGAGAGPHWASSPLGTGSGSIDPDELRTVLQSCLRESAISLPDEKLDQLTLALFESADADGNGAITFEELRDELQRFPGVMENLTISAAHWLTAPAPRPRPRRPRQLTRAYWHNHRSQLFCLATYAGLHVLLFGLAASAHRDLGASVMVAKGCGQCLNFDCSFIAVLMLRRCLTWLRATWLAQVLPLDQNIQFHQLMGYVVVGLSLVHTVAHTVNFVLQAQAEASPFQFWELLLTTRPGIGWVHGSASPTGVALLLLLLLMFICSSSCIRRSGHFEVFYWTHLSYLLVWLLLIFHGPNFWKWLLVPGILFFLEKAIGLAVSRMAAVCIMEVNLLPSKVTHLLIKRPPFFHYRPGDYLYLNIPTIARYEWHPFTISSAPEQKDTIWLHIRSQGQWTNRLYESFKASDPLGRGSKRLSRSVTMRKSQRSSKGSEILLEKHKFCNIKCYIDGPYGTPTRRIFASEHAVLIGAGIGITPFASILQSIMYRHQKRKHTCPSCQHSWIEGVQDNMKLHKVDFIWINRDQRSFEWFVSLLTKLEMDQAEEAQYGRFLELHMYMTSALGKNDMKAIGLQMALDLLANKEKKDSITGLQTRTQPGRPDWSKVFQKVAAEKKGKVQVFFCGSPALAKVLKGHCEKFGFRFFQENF
# [20] = compound effects on lung adenocarcinoma cell viability – A549, calcein-AM fluorescence, 48 h, basal, profiling panel (AID 1162); settings: higher = more signal; note: test concentration not given here
SMILES,composite z-score [1],z-score [2],z-score [3],z-score [4],composite z-score [5],composite z-score [6],composite z-score (Torsin-1A (Homo sapiens) [7]),composite z-score (Torsin-1A (Homo sapiens) [8]),composite z-score [9],z-score [10],composite z-score [11],z-score [12],z-score [13],z-score [14],z-score [15],z-score [16],z-score [17],z-score [18],z-score [19],z-score [20]
COCCOC(=O)N1C(=O)[C@@]2(c3cc(C#CCCO)ccc31)[C@H](c1ccccc1OCCO)N1[C@H](c3ccccc3)[C@H](c3ccccc3)OC(=O)[C@H]1[C@@H]2C(=O)NC[C@H](O)c1ccccc1,0.142,-4.1 (inactive),1.42 (inactive),-1.44 (inactive),0.506,0.209,1.94,0.552,1.56,2.96 (inactive),-0.0222,3.88 (inactive),0.965 (inactive),0.673 (inactive),0.442 (inactive),2.31,1.59 (inactive),1.52 (inactive),-0.0153,2.07
COCCOC(=O)N1C(=O)[C@@]2(c3cc(C#CC4(O)CCCCCC4)ccc31)[C@H](c1ccccc1OCCO)N1[C@H](c3ccccc3)[C@H](c3ccccc3)OC(=O)[C@H]1[C@@H]2C(=O)Nc1nc2ccccc2s1,0.478,-4.73 (inactive),0.802 (inactive),-1.05 (inactive),0.16,-0.0468,1.2,0.663,1.52,2.49 (inactive),-0.105,3.33 (inactive),0.299 (inactive),0.851 (inactive),-0.515 (inactive),1.02,1.27 (inactive),-0.694 (inactive),0.339,-0.997
C=CCN1C(=O)[C@@]2(O[C@@H](CCO)[C@H]([Si](C)(C)c3ccc(OC)cc3)[C@H]2C)c2cc(N(C=O)c3ccccc3)ccc21,0.125,-7.99 (inactive),16.9 (active),-4.02 (inactive),-0.387,-0.0044,0.0589,0.0237,0.207,1.55 (inactive),-0.16,24 (active),7.57 (inactive),-0.599 (inactive),0.279 (inactive),0.183,-0.477 (inactive),0.638 (inactive),-0.174,-3.16
COC(=O)C1=CC(c2ccc(CO)cc2)=CC(c2cccs2)N(C)C=C1C(=O)OC (stereo not given),-0.246,-3.59 (inactive),-0.348 (inactive),-0.534 (inactive),0.295,-0.0471,0.503,0.634,0.335,2.46 (inactive),0.571,6.76 (inactive),0.0213 (inactive),-0.64 (inactive),-1.49 (inactive),1.67,-1.48 (inactive),-2.33 (inactive),-1.44,0.126
CC(C)(C)OC(=O)CC[C@@]1(C(=O)NCc2ccccc2)N=C(c2ccc(OCCCO)cc2)O[C@@H]1c1ccccc1CN=[N+]=[N-],1.14,-5.23 (inactive),1.46 (inactive),-1.42 (inactive),1.17,0.156,0.807,0.312,0.285,2.4 (inactive),-0.14,26.3 (active),16.7 (active),-0.187 (inactive),0.712 (inactive),2.07,-0.046 (inactive),-0.0643 (inactive),-1.35,1.09
CC(C)(C)OC(=O)CC[C@@]12N=C(c3ccc(OCCCO)cc3)O[C@@H]1c1ccccc1CN(Cc1ccccc1)C2=O,0.822,-4.74 (inactive),0.344 (inactive),-2.32 (inactive),0.197,0.0756,0.161,-0.0105,1.04,0.71 (inactive),0.33,28 (active),25.8 (active),2.02 (inactive),2.14 (inactive),0.302,0.622 (inactive),-0.441 (inactive),-1.44,-0.633
[N-]=[N+]=Nc1ccccc1[C@H]1OC(c2ccc(OCCCO)cc2)=N[C@@]1(Cc1ccccc1)C(N)=O,0.792,-3.44 (inactive),0.862 (inactive),-1.89 (inactive),1.92,0.329,0.596,0.622,0.281,1.99 (inactive),0.752,31.6 (active),28.4 (active),1.64 (inactive),7.66 (inactive),1.8,-1.71 (inactive),0.363 (inactive),-0.45,-0.297
C=CCN1C(=O)[C@]2(O[C@H](CCn3cc([C@H](O)c4ccccc4)nn3)[C@@H]([Si](C)(C)c3ccc(OC)cc3)[C@@H]2C)c2cc(N3CCOC3=O)ccc21,-0.185,-5.33 (inactive),2.8 (inactive),-2.35 (inactive),-0.0082,-0.224,0.772,0.76,-0.429,1.46 (inactive),-0.417,4.38 (inactive),-0.527 (inactive),1.03 (inactive),-1.58 (inactive),0.348,-0.122 (inactive),1.61 (inactive),-2.66,0.0522
Cc1ccc(S[C@]2(C(=O)NC3CC3)CC(=O)N(Cc3ccccc3C(F)(F)F)[C@@H]2c2ccc(CO)cc2I)cc1,0.132,-2.54 (inactive),-0.114 (inactive),-0.479 (inactive),-0.297,-0.0523,-0.0139,0.231,0.385,2.31 (inactive),0.309,5.75 (inactive),-0.15 (inactive),0.693 (inactive),-1.31 (inactive),1.8,1.42 (inactive),-2.36 (inactive),1.21,0.243
CCCCCN1CC=CC23O[C@@H]4/C=C\CCC(C)OC(=O)C4[C@H]2C(=O)N(CCCO)[C@@H]3C1=O (stereo not given in full),0.0429,-1.37 (inactive),0.487 (inactive),0.213 (inactive),-0.67,-0.245,0.26,-0.147,-0.0977,1.5 (inactive),-0.229,-0.404 (inactive),-0.0816 (inactive),0.787 (inactive),0.281 (inactive),0.0147,1.86 (inactive),0.381 (inactive),2.57,-0.367
COCCCNC(=O)[C@@]1(CCS(=O)(=O)c2ccccc2)N=C(c2ccc(OCCCO)cc2)O[C@H]1c1ccccc1CN=[N+]=[N-],0.671,-5.36 (inactive),2.57 (inactive),-1.7 (inactive),1.41,0.358,-0.183,0.186,0.744,2.33 (inactive),1.03,23.5 (active),4.65 (inactive),2.25 (inactive),0.425 (inactive),3.83,0.439 (inactive),-0.383 (inactive),-0.497,1
O=C(NCc1ccccc1)[C@@H]1c2ccccc2C(=O)N(Cc2ccccc2Cl)[C@H]1c1ccc(CO)cc1,0.531,-1.32 (inactive),-0.152 (inactive),-0.918 (inactive),0.527,-0.119,1.1,0.759,1.54,2.17 (inactive),0.139,1.79 (inactive),-0.576 (inactive),-0.0527 (inactive),-1.17 (inactive),0.894,-0.932 (inactive),0.992 (inactive),-0.544,0.703
CC(C)(C)OC(=O)CC[C@]1(C(=O)NCc2ccccc2)N=C(c2ccc(OCCCO)cc2)O[C@H]1c1ccccc1N=[N+]=[N-],1.11,-3.04 (inactive),1.13 (inactive),-1.4 (inactive),1.71,0.317,0.466,0.78,0.425,1.78 (inactive),0.598,30.9 (active),27.9 (active),2.08 (inactive),6.66 (inactive),1.55,-2.28 (inactive),-0.17 (inactive),-2.3,0.117
Cc1ccc(S[C@]2(C(=O)NCC(C)C)CC(=O)N(C(C)C)[C@@H]2c2ccc(CO)cc2)cc1,0.114,-4.95 (inactive),0.182 (inactive),-0.838 (inactive),-1.13,0.0464,0.234,0.0167,-0.305,2.67 (inactive),-0.191,1.73 (inactive),-0.147 (inactive),-0.651 (inactive),-1.54 (inactive),3.27,0.827 (inactive),-0.881 (inactive),0.137,-0.0169
O=C(O)[C@H]1C[C@H]2C(=O)N[C@@H](Cc3ccccc3)C(=O)N2[C@H]1c1ccc(O)cc1,0.0525,-0.423 (inactive),0.826 (inactive),-0.83 (inactive),-0.0681,0.0228,0.563,0.458,1.24,0.763 (inactive),-0.0162,2.03 (inactive),-0.0251 (inactive),-7.14 (inactive),-0.139 (inactive),0.432,1.53 (inactive),1.42 (inactive),2.01,-0.315
COc1ccc([Si](C)(C)[C@@H]2[C@@H](CCn3cc(CCO)nn3)O[C@]3(C(=O)N(Cc4ccc(N5C(=O)c6cccc7cccc5c67)cc4)c4ccccc43)[C@H]2C)cc1,0.0378,-7.93 (inactive),0.353 (inactive),-1.65 (inactive),0.256,-0.0529,0.815,0.609,0.907,1.93 (inactive),0.457,6 (inactive),0.758 (inactive),-1.06 (inactive),-1.22 (inactive),2.29,2.23 (inactive),1.62 (inactive),1.42,-1.32
C=C(/C(=C/C[C@H](OC(C)=O)c1cccc(OCCO)c1)c1cc(C(=O)OC)ccc1OC)C(C)C,-0.0431,-0.802 (inactive),11.7 (active),-1.02 (inactive),-0.948,-0.128,-0.0282,-0.193,0.237,1.81 (inactive),-0.191,6.36 (inactive),1.29 (inactive),2.46 (inactive),0.576 (inactive),-0.228,2.19 (inactive),1.84 (inactive),-1.06,1.75

# Reference: PubChem BioAssay
